Holding throughout (settings): concentration: 1 μM, replicates: in singlicate; n = 1
Experiment [1] relates to STK36.
In experiment [2] the test system is STK39.
The subject of experiment [3] is SYK.
In experiment [4] the test system is SgK110.
Experiment [5] has as its system T1, TAK1.
T1 construct: gene MAP3K7

Experiment [6] concerns TAOK1.
Experiment [7] relates to TAOK2.
The test system of experiment [8] is TAOK3.
Experiment [9] relates to TBK1.
Experiment [10] relates to TEC.
The subject of experiment [11] is TESK1.
The test system of experiment [12] is TGFBR1.
Experiment [13] deals with TGFBR2.
Experiment [14] deals with TIE1.
Experiment [15] relates to T2, TIE2.
T2 construct: gene TEK

Experiment [16] has as its system TLK1.
Experiment [17] deals with TLK2.
Experiment [18] has as its system TNIK.
Experiment [19] deals with TNK1.
Experiment [20] relates to TNK2.
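Also: KINOMEscan kinase panel screen.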

For `Nc1ncc(-c2ccc3nccc(-c4ccncc4)c3c2)cc1S(=O)(=O)N1CCOCC1` [GSK1627798], the “%Inh” value in experiment [1] is reported as 0%; in [2] it was 0%; in [3], 12%; in experiment [4], 0%; in experiment [5], 0%; in [6], 0%. Further, the “%Inh” value was 0% in experiment [7]; 0% in [8]; 10% in [9]; 9% in [10]; 2% in experiment [11]; 0% in [12]. Further, the “%Inh” value in experiment [13] amounted to 5%; in [14], 3%; in experiment [15], 0%; in experiment [16], 0%; in experiment [17], 0%; in experiment [18], 0%. For the same molecule, the “%Inh” value stood at 0% in [19] and 11% in experiment [20].
With `Cc1ccc(F)c(C(=O)Nc2cccc(-c3nn4ccccc4c3-c3ccnc(Nc4cccc(F)c4)n3)c2)c1F` [GSK361061], the “%Inh” value was 99.1% in experiment [1]; 18% in [2]; 45% in experiment [3]; 0% in [4]; 0% in experiment [5]; 33% in experiment [6]. For the same molecule, the “%Inh” value stood at 18% in experiment [7]; 41% in experiment [8]; 29% in [9]; 75% in experiment [10]; 28% in experiment [11]; 43% in experiment [12]. Further, the “%Inh” value in [13] is 21%; in [14], 55%; in experiment [15], 27%; in [16], 8%; in experiment [17], 0%; in experiment [18] it was 29%. Besides, the “%Inh” value in experiment [19] is recorded as 88%; in experiment [20] it was 43%.
For the molecule `C[C@@H](Oc1cc(-n2cnc3cc(-c4ccnc(NCCS(C)(=O)=O)c4)ccc32)sc1C(N)=O)c1ccccc1Cl` [GSK907232], the “%Inh” value in experiment [1] worked out at 0%; in experiment [2] it was 13%; in experiment [3], 80%; in [4] it was 0%; in experiment [5], 0%; in experiment [6] it was 0%. Further, the “%Inh” value worked out at 0% in [7]; 0% in experiment [8]; 5% in [9]; 4% in [10]; 28% in [11]; 5% in [12]. In addition, the “%Inh” value in experiment [13] is on record as 0%; in [14], 78%; in experiment [15] it was 56%; in experiment [16], 0%; in experiment [17], 0%; in experiment [18], 36%. The “%Inh” value in experiment [19] amounted to 17%; in experiment [20] it was 33%.
For `CCn1c(-c2nonc2N)nc2c(C#CC(C)(C)O)nc(OC[C@H](N)c3ccccc3)cc21` [GSK943949], the “%Inh” value in experiment [1] turned out to be 0%; in [2], 5%; in experiment [3], 2%; in experiment [4] it was 0%; in experiment [5], 18%; in [6], 64%. The “%Inh” value is recorded as 27% in experiment [7]; 3% in experiment [8]; 0% in experiment [9]; 0% in experiment [10]; 0% in [11]; 9% in [12]. In addition, the “%Inh” value was found to be 0% in experiment [13]; 0% in [14]; 0% in [15]; 2% in [16]; 0% in experiment [17]; 4% in experiment [18]. Further, the “%Inh” value in experiment [19] is recorded as 0%; in experiment [20], 8%.
As to `CCCCc1nn2ncccc2c1-c1ccnc(Nc2ccc(N3CCN(C)CC3)cc2)n1` [GW684941], the “%Inh” value was found to be 91.4% in experiment [1]; 33% in experiment [2]; 0% in [3]; 10% in experiment [4]; 4% in experiment [5]; 37% in experiment [6]. Moreover, the “%Inh” value was 47% in experiment [7]; 42% in experiment [8]; 11% in experiment [9]; 0% in [10]; 39% in experiment [11]; 80% in experiment [12]. The “%Inh” value was 91% in experiment [13]; 93.6% in experiment [14]; 80% in experiment [15]; 0% in [16]; 0% in [17]; 25% in experiment [18]. The “%Inh” value worked out at 86% in [19] and 62% in experiment [20].
